About 30 (0.1%) of roughly 23,000 compounds showed an effect of 50% or more. This excerpt belongs to a sample that is enriched for strong results. Potency and affinity values are given separately.
System: Pseudomonas aeruginosa
Conditions: Concentration 20 uM; ASSAY_TEST Inhibition of Bacterial Growth; detection method Absorption (OD600); MEDIA CAMHB; plate type 384well; NBS; CORNING #3640; time 18 hr

Row | Compound | Inhibition
1 | OCc1ncccc1O | 3.5%
2 | Oc1ccnc2c(Cl)cccc12 | -8.65%
3 | Oc1ccc2ccccc2c1/N=N/c1ccc(F)cc1 | 0.71%
4 | O=[N+]([O-])c1cccc(/C=C/c2ccccn2)c1 | 19.15%
5 | CSc1nc(S)c2[nH]c(S)nc2n1 | 6.05%
6 | Cc1ccc(/N=N/c2ccc(N)cc2C)c(S(N)(=O)=O)c1 | -1.43%
7 | COc1ccc(/C(C#N)=C/c2cccnc2)cc1 | 11.13%
8 | C=CCC(CC)C(=O)NC(=O)N1CCCc2ccccc21 (centres undefined) | -1.54%
9 | C=C1S/C(=N\c2c(C)cccc2Cl)N(C(=O)c2sc3ccccc3c2Cl)C12CCCCC2 | -6.03%
10 | COC1OC(CO)C(N=C(C)C)C1O (centres undefined) | -2.66%
11 | c1ccc(Nc2cccc3c(Nc4ccccc4)cccc23)cc1 | 21.7%
12 | O=C(Nc1cccnc1)c1cccc([N+](=O)[O-])c1 | 8.42%
13 | COC1OC(O)C(NC(=O)C(F)(F)F)CC1O (centres undefined) | 6.88%
14 | O=C1CSCc2nc3ccccc3n21 | 23.81%

From ChEMBL document CHEMBL4296182, “CO-ADD screening of NIH NCI Diversity Set V”
